# BioA inh – inhibitors of Mycobacterium tuberculosis BioA enzyme. purified M. tuberculosis BioA enzyme, plate reader. inhibition, % at 9.99 µM. 0.096% of 360,000 active; in the data active = inhibition above about 40%
# Rv3671c protease – inhibits the M. tuberculosis serine protease Rv3671c; 0.048% of 320,000 active; P9WHR9; inhibition, % at 5.96 µM; in the data active = inhibition above about 38%;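 note: extracellular domain of Rv3671c used as enzyme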
# Target sequence (P9WHR9 whole entry, looked up, the tested form may be a part): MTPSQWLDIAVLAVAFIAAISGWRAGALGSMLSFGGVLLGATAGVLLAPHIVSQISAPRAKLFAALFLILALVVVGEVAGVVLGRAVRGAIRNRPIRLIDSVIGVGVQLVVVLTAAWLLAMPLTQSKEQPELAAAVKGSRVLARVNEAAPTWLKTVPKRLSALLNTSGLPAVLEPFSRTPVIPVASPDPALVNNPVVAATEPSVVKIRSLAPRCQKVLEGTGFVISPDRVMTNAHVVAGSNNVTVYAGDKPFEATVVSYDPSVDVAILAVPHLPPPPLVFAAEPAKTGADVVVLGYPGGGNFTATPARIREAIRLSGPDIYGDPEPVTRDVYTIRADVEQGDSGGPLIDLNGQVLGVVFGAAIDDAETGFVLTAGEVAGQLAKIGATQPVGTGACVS
# UGM FP inh – blocks M. tuberculosis UGM enzyme | purified UGM, fluorescence polarization probe displacement | 0.06% of 320,000 active | inhibition, % at 10 µM | P9WIQ1; in the data active = inhibition above about 10%, passing the limit was not always enough
# FadD28 FP inh – blocks FadD28 binding to the bisubstrate probe; fluorescence polarization; inhibition, % at 12.5 µM; 0.22% of 360,000 active; AID 588549; in the data active = inhibition above about 8.5%, passing the limit was not always enough
# RecA splice inh – Mtb RecA intein splicing inhibition; 0.75% of 290,000 active; P9WHJ3; cell-free RecA intein splicing, fluorescence; inhibition, % (concentration not given with the values); in the data active = inhibition above about 30%
# TcdB inh – TcdB glycohydrolase inhibition; P18177; TcdB glycohydrolase enzymatic assay, plate reader; inhibition, % at 9.99 µM; 0.24% of 350,000 active; AID 652162; in the data active = inhibition above about 10%
# Hits are given with their value; 0 = inactive; - = not tested or not shown. Compounds with a hit are over-represented: about 0.97% of the library has one in this group of screens.
SMILES,BioA inh,Rv3671c protease,UGM FP inh,FadD28 FP inh,RecA splice inh,TcdB inh
Cc1ccc(S(=O)(=O)N[C@H]2C=C[C@@H](CC(=O)N3CCN(c4ccccc4)CC3)O[C@@H]2CO)cc1,0,-,-,-,-,0
CC(C)c1cn(CC[C@@H]2CC[C@H](NC(=O)C3CCOCC3)[C@@H](CO)O2)nn1,-,-,-,-,-,0
COc1ccc(/C=C2\C(=O)N(c3c(Cl)cc(Cl)cc3Cl)N=C2NC(=O)c2cccc([N+](=O)[O-])c2)cc1,0,0,0,8.4,-,-
CC(C)N(CC(=O)Nc1ccc(Cl)cc1C(F)(F)F)C(=O)CCl,-,0,0,0,59,0
C[C@@H]1CN([C@@H](C)CO)C(=O)c2cccc(NS(C)(=O)=O)c2O[C@@H]1CN(C)Cc1ccc(Oc2ccccc2)cc1,0,-,-,-,-,0
ONC(=Nc1ccccc1Cl)c1ccccc1Cl,0,0,0,0,0,16.6
O=C1NC(=O)/C(=C/c2ccccc2Oc2ccc(Cl)cc2)S1,0,0,0,0,0,-
C[C@@H]1CCCCO[C@@H](CN(C)C(=O)Cc2ccccc2)[C@H](C)CN([C@H](C)CO)C(=O)c2cc(NC(=O)CCC(F)(F)F)ccc2O1,0,-,-,-,-,-
O=C(Nn1c(O)c(C=C2N=c3ccccc3=N2)sc1=S)c1ccccc1,0,0,0,14.5,0,-
N=c1c2c(-c3ccccc3)c(-c3ccccc3)n(Cc3ccco3)c2ncn1CCCN1CCOCC1,-,0,0,8.8,0,0
COc1ccc2ccc3c(c2c1)N=CC1(O3)N(C)c2ccccc2C1(C)C (stereo unspecified),0,0,0,0,75.6,-
COc1cccc(C(=O)C2CCCN(Cc3ccc4nsnc4c3)C2)c1 (stereo unspecified),0,0,0,0,0,0
Cc1[nH]nc2c1C(c1cc(Br)cs1)C(C#N)=C(N)O2 (stereo unspecified),-,0,0,0,53.1,0
CC1(OC(=O)c2cnc3ccccc3n2)C(=O)C=C2C=C(C3CC3)OC=C2C1=O (stereo unspecified),-,38.5,0,-,0,-
Cc1nn(-c2ccccc2)c(C)c1C1C(C#N)=C(N)Oc2n[nH]c(C)c21 (stereo unspecified),0,0,0,0,62.5,-
CC(C)n1c(O)c(N=Nc2ccc(Cl)c(C(=O)O)c2)c2ccccc21,0,0,0,11,0,0
CCOc1cc(/C=C2\C(=O)N(c3nc(-c4ccc(Br)cc4)cs3)N=C2c2ccccc2)ccc1O,0,0,0,27,0,-
O=C(Nc1ccccc1)Nc1ccccc1NS(=O)(=O)c1cccs1,-,0,0,0,0,0
O=C(c1cn(-c2ccccc2)nc1-c1ccncc1)n1nnc2ccccc21,0,0,0,0,0,100
CCC(=O)N(C1=C(NC(C)C)C(=O)c2ccccc2C1=O)C(C)C,0,0,0,0,0,0
O=Cc1sc(=O)n(Cc2cccc(C(=O)O)c2)c1Cl,0,0,0,0,54.0,0
O=[N+]([O-])c1cc(-c2nnc(Nc3ccc(O)cc3)c3ccccc23)ccc1N1CCOCC1,-,0,0,0,31.6,0
C[C@@H]1CN([C@H](C)CO)C(=O)Cc2cc(NC(=O)Cc3ccccc3)ccc2O[C@H]1CN(C)S(=O)(=O)c1ccc(F)cc1,0,-,-,-,-,0
COc1ccc(CC(=O)OCC(=O)N2c3ccccc3CC2C)cc1OC (stereo unspecified),0,-,-,0,-,0
O=C(O)c1ccccc1C(=O)Nc1ccccc1,0,0,0,0,0,-
SMILES,BioA inh,Rv3671c protease,UGM FP inh,FadD28 FP inh,RecA splice inh,TcdB inh
COc1cc(/C=C2/C(C)=C(C#N)c3nc(N)c(C#N)c(C)c32)ccc1OCC(=O)O,-,0,0,-,0,0
COc1ccc(C(=O)Nc2ccc3c(c2)C(=O)N(C)[C@@H]2CC[C@H](CC(=O)NCC4CC4)O[C@@H]2CO3)cc1,0,-,-,-,-,15
Cc1oc2c(c1C(=O)O)C(=O)c1ccccc1C2=O,0,0,0,0,68,0
C[C@H](CO)N1C[C@H](C)[C@@H](CN(C)C)Oc2ncc(C#CC3CCCCC3)cc2C1=O,0,-,-,-,-,-
CC(C)NC(=O)N(C)C[C@@H]1Oc2ccc(NC(=O)CCCCCC(=O)Nc3ccccc3N)cc2CC(=O)N([C@@H](C)CO)C[C@H]1C,-,-,-,-,-,0
COc1cc(/C=C/C(=O)c2ccc([N+](=O)[O-])o2)ccc1O,0,0,0,0,0,11.6
CC(=O)N(C)C1=C(N2CCOCC2)C(=O)c2ccccc2C1=O,-,0,0,0,32.2,-
Cc1nn(-c2ccccc2)c(N)c1C1(O)C(=O)N(C(C)C)c2ccccc21 (stereo unspecified),-,0,0,0,0,0
C[C@H]1CN([C@@H](C)CO)C(=O)c2c(c3ccccc3n2C)-c2ccccc2CO[C@H]1CN(C)C,0,-,-,-,-,11.2
CCn1c(O)c(N=Nc2ccc(S(=O)(=O)N3CCOCC3)cc2)c(=O)n(CC)c1=S,-,0,0,0,0,0
CO[C@H]1CN(C)C(=O)c2ccc(NC(=O)c3cc(C)on3)cc2OC[C@H](C)N(CC2CC2)C[C@@H]1C,0,-,-,-,-,0
COc1ccc(N2C(=O)NC(=O)/C(=C\c3ccc([N+](=O)[O-])s3)C2=O)cc1,-,0,0,36,0,0
COC(=O)c1ccc(NC(=S)NC2c3ccccc3CC2O)cc1 (stereo unspecified),-,0,0,22,0,0
[O-]/C(=C(\C(=S)Nc1ccccc1F)[n+]1ccccc1)c1ccc(OC(F)F)cc1,0,0,0,0,0,0
O=C1NC(=S)S/C1=C\c1ccc(SCc2ccccc2)o1,0,0,0,18,-,-
OCCN(CCO)c1ccc(C(c2ccccc2Cl)c2ccc(N(CCO)CCO)cc2Cl)c(Cl)c1,0,0,-,0,31.6,-
O=C(C[C@H]1C=C[C@H](NS(=O)(=O)c2ccccc2)[C@@H](CO)O1)N1CCC(Cc2ccccc2)CC1,-,-,-,-,-,0
COc1cc(/C=C2/C(=O)N(c3ccc(C(=O)O)cc3)N=C2C)cc(OC)c1O,0,-,0,0,0,0
O=P(CCCCCCCCCP(=O)(c1ccccc1)c1ccccc1)(c1ccccc1)c1ccccc1,0,0,0,0,60,-
CC[C@H](C)/C=C(C)/C=C/C1=CC2=C(Cl)C(=O)[C@](C)(OC(C)=O)C(=O)C2=CO1,0,0,-,17,-,-
COc1cc(C(=O)NCC(=O)N/N=C/c2cccc(OC(=O)c3ccco3)c2)cc(OC)c1OC,-,0,0,0,39,0
O=C(/C=C/c1cccs1)Nc1nc(-c2ccccc2)cs1,0,0,0,0,0,-
CCS(=O)(=O)c1nn2c(N)c(/C=C3/C=CC(=O)C(OC)=C3)c(=O)nc2s1,-,0,0,0,0,-
O=C(C[C@H]1C[C@H]2c3cc(NC(=O)Nc4ccc(F)cc4)ccc3O[C@H]2[C@H](CO)O1)NC1CCCCC1,0,-,-,-,-,-
COc1ccc(S(=O)(=O)Nc2ccc3c(c2)C(=O)N([C@@H](C)CO)C[C@H](C)[C@@H](CN(C)S(C)(=O)=O)OCCCC[C@@H](C)O3)cc1,0,-,-,-,-,0
CC(=O)N(C)C[C@H]1Oc2cc(-c3cccc(F)c3)ccc2S(=O)(=O)N([C@@H](C)CO)C[C@@H]1C,0,-,-,-,-,0
O=C(C[C@@H]1C[C@@H]2c3cc(NC(=O)c4ccc5c(c4)OCO5)ccc3O[C@@H]2[C@@H](CO)O1)NCc1cccc(F)c1,0,-,-,-,-,17
Cc1cc(C(=O)N/N=C/c2cccc(OC(=O)c3ccco3)c2)n[nH]1,0,0,0,0,44,-
CCOC1=C/C(=C/c2c(N)n3oc(C)cc3nc2=O)C=CC1=O,-,0,0,-,38,-
COC(=O)[C@@H]1[C@@H](CO)[C@@H]2Cn3c(ccc(C4=CCCC4)c3=O)[C@@H]2N1C(=O)C1CCC1,0,-,-,-,-,-

# Screening data deposited in PubChem BioAssay by several laboratories.
